Laboratory results as given in PMC5540273 (PLoS ONE, 2017).

Tested on: AKT2
Conditions: concentration: 1 μM, replicates: in singlicate; n = 1
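Also: KINOMEscan kinase panel screen.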

| Structure (SMILES) | %Inh |
| --- | --- |
| Cc1cccc(-c2cc(-c3c[nH]nc3-c3ccccn3)ccn2)c1 [GW679395] | 1% |
| Cc1ccc(Oc2ccc(Nc3ncnc4cc[nH]c34)cc2C)cn1 | 0% |
| O=C1NC(=O)C(c2ccccc2)=C1Nc1cccc(O)c1 [SB-390534] | 0% |
| CCS(=O)(=O)c1ccc(OC)c(Nc2ncc(-c3ccc(F)cc3)o2)c1.Cl [GW591947] | 0% |
| Cl.c1ccc(Cn2cnc3cc(Nc4ncnc5ccccc45)ccc32)cc1 [GW272142] | 3% |
| CN(C)c1cc(-c2ccc3c(N)n[nH]c3c2)nc(N)n1 [GSK2219329] | 0% |
| Cc1nn2c(=O)cc(N3CCOCC3)nc2n1Cc1cccc(Cl)c1Cl [GSK2342769] | 14% |
| Nc1nc(-c2ccccc2F)c(-c2ccnc3ccccc23)s1 [GW560459] | 0% |
| COc1ccc(-n2cnc3c(N)ncnc32)cc1 [SKF-97236] | 1% |
| COc1cccc(C2=C(Nc3cccc(C(=O)O)c3)C(=O)NC2=O)c1 [SB-390770] | 0% |
| COc1cc2nccc(Nc3cccc(Oc4ccccc4)c3)c2cc1OC.Cl [GW284543] | 7% |
| CCCC(=O)Nc1n[nH]c2ncc(-c3cccc4ccccc34)cc12 [SB-642057] | 39% |
| CCc1nc(-c2cccc(C)c2)c(-c2ccncc2)s1 | 0% |
| O=C(Nc1ccc2c(c1)OCO2)NC1CCN(c2ccnc(NCc3ccc(F)cc3)n2)CC1 [GSK1379859] | 5% |
| Cc1ccc(-c2ccc3c(ccc4sc5c(c43)NC[C@@H](C)N=C5N(C)C)n2)cn1 | 0% |
| Cc1nc(N(C)[C@H]2CN(C(=O)CC#N)CC[C@H]2C)c2cc[nH]c2n1 | 1% |
| O=C(Nc1n[nH]c2nc(-c3ccccc3)c(Cl)cc12)C1CC1 [SB-734909] | 0% |
| COc1cccc(C2=C(N(C)c3ccccc3)C(=O)NC2=O)c1 [SB-334865] | 13% |

| Structure (SMILES) | %Inh |
| --- | --- |
| COc1ccc(-c2coc3ccc(-c4nnc(SCc5cccc(C#N)c5)o4)cc23)cc1 | 2% |
| O=C(NCCNc1ccnc(Nc2ccc(F)cc2)n1)Nc1ccc2c(c1)OCO2 [GSK1379882] | 0% |
| CCS(=O)c1ccc(-c2coc3ccc(-c4nnc(C)o4)cc23)cc1 (stereo not drawn) | 0% |
| Cc1cccc(-c2nc(Nc3ccc4c(cnn4C)c3)c3ccccc3n2)n1 [GW876731] | 0% |
| CCn1c(-c2nonc2N)nc2ccccc21 [SB-693162/GW549034] | 1% |
| CCC(=O)c1c(-c2ccccc2)c2cc(Cl)ccc2c(=O)n1Cc1cc(S(C)(=O)=O)n(CC(F)F)n1 | 0% |
| COc1cc2ncn(-c3cc(OCc4ccncc4Br)c(C(N)=O)s3)c2cc1OC [GW854278] | 0% |
| COC(=O)c1c(-c2ccccc2)c2cc(C)ccc2c(=O)n1Cc1ccccc1 | 3% |
| Cc1nnc(-c2ccc3ncn(-c4ccc(S(C)=O)cc4)c3c2)o1 (stereo not drawn) | 0% |
| COC(=O)c1c(-c2ccccc2)c2cc(Br)ccc2c(=O)n1Cc1ccc(S(C)(=O)=O)cc1 | 28% |
| CCC(=O)c1c(-c2ccccc2)c2cc(Cl)ccc2c(=O)n1Cc1cc(S(C)(=O)=O)n(CC(N)=O)n1 | 0% |
| COc1cc(Nc2ccnc3ccc(C(F)(F)F)cc23)cc(OC)c1OC [GW577382] | 20% |
| Cc1ccccc1COc1cc(-n2cnc3cc(Cl)ccc32)sc1C(N)=O [GW813349] | 3% |
| Nc1n[nH]c2ncc(-c3ccccc3)cc12 [SB-517081] | 12% |
| CC(C)(C)c1ccc(C(=O)Nc2cn3cc(-c4ccccc4)ccc3n2)cc1 | 0% |
| FC(F)(F)c1ccc(-c2ncn(CCCN3CCOCC3)c2-c2ccncc2)cc1 [SB-217780] | 0% |
| O=C(Nc1n[nH]c2nc(-c3ccccc3)c(Br)cc12)C1CC1 [SB-708998] | 4% |
| COC(=O)c1c(-c2ccccc2)c2cc(Br)ccc2c(=O)n1Cc1ccc(NC(=O)CCC(=O)O)cc1 | 11% |
